Laboratory results as given in PubChem BioAssay (EPA / NIEHS).
Active and inactive are the calls of the source. How the source made its calls: active means hit-call score of the fitted dose curve at least 0.9, where 1 is the maximum; inactive means score below 0.9.

Each molecule was assayed on matrix metalloproteinase-10 (MMP10), MMP10 (gene 4319) (assay: LTEA_HepaRG_MMP10: Life Technologies and Expression Analysis (LTEA) Assay for matrix metalloproteinase-10 (MMP10) using HepaRG (AID 2283517)). Conditions: mRNA level, 48 h; actives raise or lower the signal.
Protocol: LTEA_HepaRG is a cell based, multiplexed-readout assay that uses HepaRG, a human liver cell line, with measurements taken at 48 hours after chemical dosing on a 96-well plate.LTEA_HepaRG_MMP10 is one of 102 assay component(s) measured in the LTEA HepaRG cell culture assay. It is a marker of Fibrosis.Data from the assay component LTEA_HepaRG_MMP10 was analyzed into 1 endpoint. This assay endpoint, LTEA_HepaRG_MMP10, was analyzed with bidirectional fitting relative to DMSO as the negative control and baseline of activity. Using a type of inducible reporter, measures of mRNA induction for gain or loss-of-signal activity can be used to understand regulation of transcription factor activity. To generalize the intended target to other relatable targets, this assay endpoint is annotated to the protease intended target family, where the subfamily is matrix metalloproteinase.
A total of 1060 chemcials from the ToxCast library were tested in eight-point concentration-response experiments. Cell culture and cytotoxicity assays were conducted at Thermo Fisher Scientific's Custom Services facility (Madison, WI). A single lot of human HepaRG cells (Thermo Fisher Scientific, Frederick, MD) was used for the cell culture experiments. 96-well format collagen type I coated plates of human HepaRG cells were prepared using established methods. Briefly, cryopreserved HepaRG cells were thawed, plated at a density of approximately 100,000 cells/well in HepaRG Thaw, Plate, and General Purpose media (HPRG770, Thermo Fisher Scientific), and incubated for 48 hours. 0.5% DMSO was selected as vehicle control to balance the requisite need of DMSO in HepaRG cultures to maintain differentiation (for example, baseline metabolism, proportions of hepatocytes vs. cholangiocytes), while enabling further hepatic receptor pathway activation (for example, PXR and CAR) in response to chemical exposure. 48 hours after plating, the culture medium was replaced with HepaRG Serum-Free Incudtion Media. Cells were exposed to each test chemical in duplicate and maintained in CO2 incubators for another 48 hours. Chemical plates were thawed to room temperature and 200x concentrations of treatment groups were prepared. 8-point conentration-reponse curves were made with the highest exposure at 100 uM, followed by half-log dilutions, all in 0.5% DMSO. Each test plate contained variouse controls, induction positive controls (1mM phenobarbital), cytotoxicity positive controls ([…] aflatoxin B1), vehicle controls (0.5% DMSO), and total lysis controls (0.5% DMSO). Cell morphology images were taken using an Essen IncuCyte FLR automated microscope, with six 96-well plates imaged in about 24 minutes. Images were captured and exported and JPEG files. Spent culture media was transfered to black-well plates for the LDH assay, and remaining media was sorted at -80 C for later use. Cells were treated with RLT buffer and frozen until shipped for gene expression analysis. Total RNA was isolated from the cell suspension in 75 uL of Buffer RLT (Qiagen, Germantown, MD 20874) by Quintiles/Expression Analysis (Durham, NC) using a custom isolation procedure. Total RNA from each plate well was transferred to a preamplification plate. Fluidigm's 96.96 Dynamic ArrayTM (Fluidigm, Amsterdam, the Netherlands) technology was used for gene expression analyses by quantitative reverse transcription polymerase chain reaction (qRT-PCR, performed by Quintiles/Expression Analysis, Durham, NC)89. Standard TaqManTM Assays (Applied Biosystems/ThermoFisher Scientific, Foster City, CA) were used to assess the expression of 93 genes selected based on their selectivity and sensitivity to important hepatic receptors known to be modulated by environmental chemicals; importance in human hepatocyte functionality; and hepatotoxicity. […]

Structure (SMILES) | outcome | AC50
O=C(O)C(Cl)Cl | inactive | 
CCOP(=S)(OCC)SCSCC | inactive | 
CCCN(CCC)c1c([N+](=O)[O-])cc(C(C)C)cc1[N+](=O)[O-] | inactive | 
O=P1(N(CCCl)CCCl)NCCCO1 (stereo not given) | inactive | 
COCCOCCO | inactive | 
CC(C)(C)c1ccc(O)cc1 | inactive | 
c1nc[nH]n1 |  | 15.8 µM (active)
c1ccc2c(c1)Nc1ccccc1S2 | inactive | 
O=C(O)C1C(C(=O)O)C2(Cl)C(Cl)=C(Cl)C1(Cl)C2(Cl)Cl (stereo not given) | inactive | 
CCCCCCCc1ccc(O)cc1 | inactive | 
Nc1ccc2ccccc2c1 | inactive | 
Cc1ccc(O)cc1C | inactive | 
CSC(C)(C)C=NO | inactive | 
CCC1(c2ccccc2)C(=O)N=C(O)NC1=O (stereo not given) | inactive | 
CCOS(=O)(=O)OCC | inactive | 
CN(C)C(=O)Cl | inactive | 
c1ccc(OP(Oc2ccccc2)Oc2ccccc2)cc1 | inactive | 
CCOC(=O)c1ccccc1C(=O)OCC | inactive | 
CCN(CC)c1ccccc1 | inactive | 
Cc1cccc(N)c1 | inactive | 

Structure (SMILES) | outcome | AC50
CCOP(=S)(Oc1ccc([N+](=O)[O-])cc1)c1ccccc1 (stereo not given) | inactive | 
ClC1=C(Cl)C2(Cl)C3C(Cl)C(Cl)CC3C1(Cl)C2(Cl)Cl (stereo not given) | inactive | 
CC(Cc1ccc(OCC(=O)O)cc1)NCC(O)c1csc(C(F)(F)F)n1 (stereo not given) | inactive | 
CC(Cl)(Cl)C(=O)O | inactive | 
O=[N+]([O-])c1ccccc1 | inactive | 
CCCCN(CCCC)N=O | inactive | 
OCC1CO1 (stereo not given) | inactive | 
[N-]=[N+]=[N-] | inactive | 
Nc1cc2c3c(c1)C(c1ccccc1)=N[C@@H](NC(=O)c1cccnc1)C(=O)N3CC2 | inactive | 
O=[N+]([O-])c1ccc(Cl)c(Cl)c1 | inactive | 
CCNc1nc(Cl)nc(NC(C)(C)C)n1 | inactive | 
CCCCN(CCCC)SN(C)C(=O)Oc1cccc2c1OC(C)(C)C2 | inactive | 
Nc1ccc(Cl)cc1 | inactive | 
CCC(C)(C)c1ccc(O)cc1 | inactive | 
ClC(Cl)(Cl)c1ccccc1 | inactive | 
Cc1ccc([N+](=O)[O-])cc1C | inactive | 
ClC(Cl)c1ccccc1 | inactive | 
CC(C)(C)OOC(C)(C)C | inactive | 
CCCCc1ccccc1 | inactive | 
O=P(Oc1ccccc1)(Oc1ccccc1)Oc1ccccc1 | inactive | 
